Experimental data published in PubChem BioAssay (NCI).
The panel holds about 83,000 compounds, 20% with a hit somewhere; the sample as a whole holds those more often.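 A percent growth of 40 corresponds to 60% growth inhibition; 0 means no net growth; -100 means all cells died. Active threshold: below 10.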 Values without a mark were called inactive. Calls of active or inactive are those of the source.

What was measured:
Assay in all cases: NCI-60 one-dose screen, 48 h (100 = growth as untreated, 0 = no growth, -100 = all killed)
Details in all cases: 10 µM unless noted
DU-145 prostate = tested on: DU-145 prostate
K-562 leukemia = tested on: K-562 leukemia
MALME-3M melanoma = tested on: MALME-3M melanoma
MDA-MB-231 breast = tested on: MDA-MB-231 breast
RXF 393 renal = tested on: RXF 393 renal
SF-268 CNS = tested on: SF-268 CNS
SF-295 CNS = tested on: SF-295 CNS
SF-539 CNS = tested on: SF-539 CNS
UACC-257 melanoma = tested on: UACC-257 melanoma
M14 melanoma = tested on: M14 melanoma
HCT-15 colon = tested on: HCT-15 colon
HT29 colon = tested on: HT29 colon
SNB-75 CNS = tested on: SNB-75 CNS
SNB-19 CNS = tested on: SNB-19 CNS
U251 CNS = tested on: U251 CNS
PC-3 prostate = tested on: PC-3 prostate
SK-MEL-5 melanoma = tested on: SK-MEL-5 melanoma
UACC-62 melanoma = tested on: UACC-62 melanoma
LOX IMVI melanoma = tested on: LOX IMVI melanoma
SK-MEL-28 melanoma = tested on: SK-MEL-28 melanoma

Structure (SMILES)	growth (DU-145 prostate)	growth (K-562 leukemia)	growth (MALME-3M melanoma)	growth (MDA-MB-231 breast)	growth (RXF 393 renal)	growth (SF-268 CNS)	growth (SF-295 CNS)	growth (SF-539 CNS)	growth (UACC-257 melanoma)	growth (M14 melanoma)	growth (HCT-15 colon)	growth (HT29 colon)	growth (SNB-75 CNS)	growth (SNB-19 CNS)	growth (U251 CNS)	growth (PC-3 prostate)	growth (SK-MEL-5 melanoma)	growth (UACC-62 melanoma)	growth (LOX IMVI melanoma)	growth (SK-MEL-28 melanoma)
CCCS(=O)(=O)Nc1cccc(Nc2ncnc3cc(NC(=O)CCl)ccc23)c1Cl	-92.8% (active)	0% (active)	-79.2% (active)	-72.5% (active)	-87.3% (active)	-55.9% (active)	-80.5% (active)	-85% (active)	10.3%	-43.5% (active)	-26.7% (active)	-63.4% (active)	-93.3% (active)	0.0363% (active)	-93.3% (active)	-25.7% (active)	-85.3% (active)	-66.2% (active)	-83.9% (active)	-22.8% (active)
CC(=O)c1c(/C=C/c2ccc(C)cc2)c2ccccc2[nH]c1=O	94.9%	90.6%	121%	91.7%	104%	75.5%	103%	86.2%	81.1%	104%	102%	105%	73.7%	73.5%	86%	81.2%	95.9%	80.7%	84.7%	110%
CC1(C)CC(=O)C2=C(C1)OC(C(=O)c1ccccc1)C2c1cccc(Oc2ccccc2)c1 (stereo not given)	68.1%	31.7%	59.5%	50.4%	42.8%	44.6%	32.6%	63.9%	45.5%	36.8%	45.6%	43.1%	40.7%	60.8%	40.8%	24%	36.3%	35.9%	37%	74.4%
O=C1c2c(c3c4cc(F)ccc4oc3c3[nH]c4ccccc4c23)C(=O)N1O	31.8%	26.1%	28%	57.6%	39.9%	38.7%	55.7%	2.46% (active)	75.9%	28.6%	33.2%	31.4%	10.3%	26.7%	24.5%	32.3%	-30% (active)	3.37% (active)	-25.3% (active)	29%
CN1CCN(CC(=O)N(C)c2ccc(N=C(c3ccccc3)c3c(O)[nH]c4ccc([N+](=O)[O-])cc34)cc2)CC1	51.3%	5.2% (active)	84%	63.5%	28.2%	74.3%	53.9%	36.1%	103%	36.3%	56.8%	22.7%	74.3%	89.2%	73.1%	47.6%	53%	102%	36.3%	75.4%
O=C1CCc2c(sc3[nH]c(=S)n(-c4cc(C(F)(F)F)cc(C(F)(F)F)c4)c(=O)c23)C1	25.2%	22.5%	-16.7% (active)	-42.5% (active)	-3.65% (active)	19.3%	-21.8% (active)	-51.1% (active)	-25.4% (active)	23.6%	-42.9% (active)	0.73% (active)	-8.04% (active)	15.1%	-22.4% (active)	-38.4% (active)	-88.9% (active)	-12.9% (active)	1.59% (active)	-16.8% (active)
CCc1ccc(Cc2cnc(NC(=O)c3cc(C)oc3C)s2)cc1	60.2%	14.6%	56%	57.8%	15.4%	48.6%	31.8%	31.2%	52.1%	21.4%	24.3%	10.8%	-4.36% (active)	37.1%	33.3%	37.7%	36.8%	25.3%	41.3%	59.5%
